“And” between values parts separate entries of the source, which are not always exact repeats. Equal values may be shown once. Inconclusive results are not listed. The source made the active and inactive calls.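 The calls were made as follows, unless noted: active = normalized viability below 100% at a tested concentration; inactive = the rest.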
What was measured:
[1] = viability loss in pontine glioma line – cell-based, SU-DIPG-XVII, MIPE5.0, CellTiter-Glo, qHTS, dose response (AID 1347060; cut-off not given, nearly all actives have AC50 up to about 26 µM;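 as to AC50: cells exposed to compound for 48 hours before viability readout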); details: CellTiter-Glo ATP luminescence
[2] = viability loss in pontine glioma line – cell-based, SU-DIPG-IV, MIPE4.0, CellTiter-Glo, qHTS, dose response (AID 1347063; cut-off not given, nearly all actives have AC50 up to about 30 µM;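 also: compound exposure lasted 48 hours before the viability readout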); details: CellTiter-Glo ATP luminescence
[3] = JHH-DIPG-1 glioma cell viability, MIPE5.0 library, CellTiter-Glo luminescence, qHTS (AID 1347067; cut-off not given, nearly all actives have AC50 up to about 26 µM;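 also: cells exposed to compound for 48 hours before readout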); details: JHH-DIPG-1 glioma viability, CellTiter-Glo ATP luminescence
[4] = viability loss with induced miR-34 in A549 – imaging, A549 dox-inducible miR-34, nuclei and caspase counts, primary screen (AID 1347080;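 active = compounds whose cell count with miR-34 switched on is under 0.7 times the count with it off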); details: A549 miR-34 inducible, Hoechst nuclei count, 48 h
[5] = compounds altering HSF1 focus formation in cells – imaging, Selleck Cancer Library (AID 1347162; in the data active = plate-normalised HSF1 focus index below about 0.46); details: human cells, HSF1 nuclear foci imaging, at 10 µM; SSMD: measured here: HSF1 foci SSMD mean; cell count: measured here: cell number; plate-normalised HSF1 focus index: stronger effect = lower value
[6] = MELAS cybrid and Rieske KO viability enhancers – cell-based, MELAS cybrids, Rieske KO mouse fibroblasts, CellTiter-Glo, primary screen (AID 1508586;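 active = mean z-score across replicates of 1.96 or higher in either the MELAS or the Rieske mutant cell line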;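 also: z relative to plate mean and SD of compound and empty wells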); details: low glucose
[7] = drug combination growth inhibition, ovarian cancer – cell-based, oncology-focused library, rucaparib conditional, profiling panel (AID 1508598); details: patient-derived ovarian cancer cells, CellTiter-Glo viability, 144 h, stronger effect = lower value
[8] = viability loss in pontine glioma line – cell-based, SU-DIPG-XIII, MIPE5.0, CellTiter-Glo, qHTS, dose response (AID 1347064; cut-off not given, nearly all actives have AC50 up to about 23 µM;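 as to AC50: cells exposed to compound for 48 hours before the viability read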); details: CellTiter-Glo ATP luminescence
[9] = viability loss in pontine glioma line – cell-based, SU-DIPG-XXV, MIPE5.0, CellTiter-Glo, qHTS, dose response (AID 1347065; cut-off not given, nearly all actives have AC50 up to about 26 µM;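 also: cells exposed to compound for 48 hours before ATP readout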); details: CellTiter-Glo ATP luminescence
[10] = growth inhibition of DIPG cells – cell-based, MIPE4.0 library, CellTiter-Glo luminescence, qHTS (AID 1347066; cut-off not given, nearly all actives have AC50 up to about 30 µM;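 also: cells exposed to compound for 48 hours before readout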); details: SU-DIPG-VI viability, CellTiter-Glo ATP luminescence
[11] = growth inhibition of DIPG cells – cell-based, MIPE5.0 library, qHTS (AID 1347068; cut-off not given, nearly all actives have IC50 up to about 30 µM;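 as to IC50: cells exposed to compound for 48 hours before viability readout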); details: SU-DIPG-XXV viability
[12] = P. berghei load reduction in hepatocytes – cell-based, HepG2, luciferase luminescence, HepG2 viability, primary screen (AID 624349; in the data active = parasite load remaining mostly below about 12%, no sharp cut-off; inactive = mostly above about 10%;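 also: 100% = mean of DMSO negative control wells on the same plate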); details: P. berghei liver stage in HepG2, luciferase luminescence, concentration not given here; parasite load remaining: stronger effect = lower value; viability: measured here: HepG2 viability without parasites
[13] = stronger effect = lower value, cell number ratio, induced over uninduced
[14] = measured here: relative caspase fold change +Dox/-Dox
[15] = measured here: total cells with miR-34 induction, stronger effect = lower value
[16] = measured here: total cells without miR-34 induction
[17] = MELAS cybrid survival, CellTiter-Glo 48 h, stronger effect = higher value
[18] = Rieske KO mouse fibroblast survival, CellTiter-Glo 72 h
[19] = at 0.000305 µM, OCI-C5x cells, with rucaparib 10 µM, 100% = cells with rucaparib alone
[20] = at 0.000305 µM, OCI-C5x cells, without rucaparib
[21] = at 0.000305 µM, OCI-P5x cells, with rucaparib 20 µM, 100% = cells with rucaparib alone
[22] = at 0.000305 µM, OCI-P5x cells, without rucaparib
[23] = at 0.00122 µM, OCI-C5x cells, with rucaparib 10 µM, 100% = cells with rucaparib alone
[24] = at 0.00122 µM, OCI-C5x cells, without rucaparib
[25] = at 0.00122 µM, OCI-P5x cells, with rucaparib 20 µM, 100% = cells with rucaparib alone
[26] = at 0.00122 µM, OCI-P5x cells, without rucaparib
[27] = at 0.00488 µM, OCI-C5x cells, with rucaparib 10 µM, 100% = cells with rucaparib alone
[28] = at 0.00488 µM, OCI-C5x cells, without rucaparib
[29] = at 0.00488 µM, OCI-P5x cells, with rucaparib 20 µM, 100% = cells with rucaparib alone
[30] = at 0.00488 µM, OCI-P5x cells, without rucaparib
[31] = at 0.0195 µM, OCI-C5x cells, with rucaparib 10 µM, 100% = cells with rucaparib alone
[32] = at 0.0195 µM, OCI-C5x cells, without rucaparib
[33] = at 0.0195 µM, OCI-P5x cells, with rucaparib 20 µM, 100% = cells with rucaparib alone
[34] = at 0.0195 µM, OCI-P5x cells, without rucaparib
[35] = at 0.0781 µM, OCI-C5x cells, with rucaparib 10 µM, 100% = cells with rucaparib alone
[36] = at 0.0781 µM, OCI-C5x cells, without rucaparib
[37] = at 0.0781 µM, OCI-P5x cells, with rucaparib 20 µM, 100% = cells with rucaparib alone
[38] = at 0.0781 µM, OCI-P5x cells, without rucaparib
[39] = at 0.313 µM, OCI-C5x cells, with rucaparib 10 µM, 100% = cells with rucaparib alone
[40] = at 0.313 µM, OCI-C5x cells, without rucaparib
[41] = at 0.313 µM, OCI-P5x cells, with rucaparib 20 µM, 100% = cells with rucaparib alone
[42] = at 0.313 µM, OCI-P5x cells, without rucaparib
[43] = at 1.25 µM, OCI-C5x cells, with rucaparib 10 µM, 100% = cells with rucaparib alone
[44] = at 1.25 µM, OCI-C5x cells, without rucaparib
[45] = at 1.25 µM, OCI-P5x cells, with rucaparib 20 µM, 100% = cells with rucaparib alone
[46] = at 1.25 µM, OCI-P5x cells, without rucaparib
[47] = at 5 µM, OCI-C5x cells, with rucaparib 10 µM, 100% = cells with rucaparib alone
[48] = at 5 µM, OCI-C5x cells, without rucaparib
[49] = at 5 µM, OCI-P5x cells, with rucaparib 20 µM, 100% = cells with rucaparib alone
[50] = at 5 µM, OCI-P5x cells, without rucaparib

SMILES: CNC(=O)c1cc(COc2nnc(Nc3ccc(Cl)cc3)c3ccoc23)ccn1
- AC50 [1]: 16.6 µM (active)
- AC50 [2]: 20.9 µM (active)
- AC50 [3]: 5.9 µM (active)
- fold change [4, 13]: 0.883 (inactive)
- fold change [4, 14]: 0.896
- cell count [4, 15]: 5140
- cell count [4, 16]: 5820
- SSMD [5]: -14.1
- cell count [5]: 4310
- plate-normalised HSF1 focus index [5]: 0.266 (active)
- z-score [6, 17]: -0.151 (inactive)
- z-score [6, 18]: 0.512
- viability [7, 19]: 113% (inactive)
- viability [7, 20]: 111% (inactive)
- viability [7, 21]: 105% (inactive)
- viability [7, 22]: 114% (inactive)
- viability [7, 23]: 109% (inactive)
- viability [7, 24]: 117% (inactive)
- viability [7, 25]: 102% (inactive)
- viability [7, 26]: 109% (inactive)
- viability [7, 27]: 108% (inactive)
- viability [7, 28]: 113% (inactive)
- viability [7, 29]: 102% (inactive)
- viability [7, 30]: 108% (inactive)
- viability [7, 31]: 105% (inactive)
- viability [7, 32]: 105% (inactive)
- viability [7, 33]: 104% (inactive)
- viability [7, 34]: 109% (inactive)
- viability [7, 35]: 109% (inactive)
- viability [7, 36]: 110% (inactive)
- viability [7, 37]: 101% (inactive)
- viability [7, 38]: 109% (inactive)
- viability [7, 39]: 108% (inactive)
- viability [7, 40]: 113% (inactive)
- viability [7, 41]: 103% (inactive)
- viability [7, 42]: 111% (inactive)
- viability [7, 43]: 106% (inactive)
- viability [7, 44]: 114% (inactive)
- viability [7, 45]: 98.5% (active)
- viability [7, 46]: 108% (inactive)
- viability [7, 47]: 114% (inactive)
- viability [7, 48]: 128% (inactive)
- viability [7, 49]: 103% (inactive)
- viability [7, 50]: 109% (inactive)

SMILES: Cc1c[nH]c2ncnc(N3CCC(CN)(C(=O)Nc4cccc(OC(=O)N(C)C)c4)CC3)c12
- outcome [1]: inactive
- AC50 [8]: 11.8 µM (active)
- AC50 [9]: 16.6 µM (active)

SMILES: O=c1ccn([C@@H]2O[C@H](CO)[C@@H](O)[C@@H]2F)c(=O)[nH]1
- outcome [1]: inactive
- outcome [2]: inactive
- outcome [9]: inactive
- outcome [10]: inactive
- outcome [3]: inactive
- outcome [11]: inactive

SMILES: CCCc1cc(C)[nH]c(=O)c1CNC(=O)c1cc(-c2ccnc(N3CCN(C)CC3)c2)cc2c1cnn2C(C)C
- outcome [1]: inactive
- outcome [8]: inactive
- outcome [9]: inactive

SMILES: Nc1ncc(C(=O)NC2CN(C(=O)C3CC3)C2)c2ccc(-c3cccc(F)c3)nc12
- outcome [1]: inactive
- outcome [8]: inactive

SMILES: Clc1ccc2ncc(-c3cccc(NC4CNC4)n3)n2c1
- outcome [1]: inactive
- AC50 [2]: 26.4 µM (active)
- outcome [3]: inactive
- outcome [11]: inactive

SMILES: Nc1ccn([C@@H]2O[C@H](CO)[C@@H](O)C2(F)F)c(=O)n1
- parasite load remaining [12]: 8.34% (inactive)
- viability [12]: 190%
- AC50 [1]: 0.0186 µM (active)
- AC50 [2]: 0.526 µM (active)
- outcome [10]: inactive
- outcome [3]: inactive
- outcome [11]: inactive
- fold change [4, 13]: 0.809 (inactive)
- fold change [4, 14]: 2.54
- cell count [4, 15]: 2200
- cell count [4, 16]: 2720
- z-score [6, 17]: 0.323 and -0.775
- z-score [6, 18]: 10.5 and 7.93
- viability [7, 19]: 107% (inactive)
- viability [7, 20]: 87.2% (active)
- viability [7, 21]: 74.1% (active)
- viability [7, 22]: 32.9% (active)
- viability [7, 23]: 90.4% (active)
- viability [7, 24]: 93.9% (active)
- viability [7, 25]: 55.8% (active)
- viability [7, 26]: 27% (active)
- viability [7, 27]: 81% (active)
- viability [7, 28]: 80% (active)
- viability [7, 29]: 57.2% (active)
- viability [7, 30]: 22.9% (active)
- viability [7, 31]: 69.2% (active)
- viability [7, 32]: 58.3% (active)
- viability [7, 33]: 47.3% (active)
- viability [7, 34]: 22% (active)
- viability [7, 35]: 56.5% (active)
- viability [7, 36]: 47.8% (active)
- viability [7, 37]: 50.9% (active)
- viability [7, 38]: 25.3% (active)
- viability [7, 39]: 36.8% (active)
- viability [7, 40]: 35.1% (active)
- viability [7, 41]: 58.9% (active)
- viability [7, 42]: 22.7% (active)
- viability [7, 43]: 33.1% (active)
- viability [7, 44]: 30.2% (active)
- viability [7, 45]: 53.9% (active)
- viability [7, 46]: 25.7% (active)
- viability [7, 47]: 14.3% (active)
- viability [7, 48]: 14.2% (active)
- viability [7, 49]: 42.3% (active)
- viability [7, 50]: 17.7% (active)

SMILES: CO[C@@H]1[C@@H](O)[C@H](O)[C@@H](n2c3c(Cl)cccc3c3c4c(c5c6cccc(Cl)c6[nH]c5c32)C(=O)NC4=O)O[C@H]1CO
- AC50 [1]: 0.105 µM (active)
- AC50 [2]: 0.209 µM (active)
- AC50 [3]: 2.63 µM (active)
- outcome [11]: inactive

SMILES: N#C/C(=C1/Nc2ccccc2S1)c1ccnc(OCc2ccc(CN3CCOCC3)cc2)n1
- AC50 [1]: 14.8 µM (active)
- AC50 [2]: 0.0209 µM (active)
- AC50 [8]: 14.8 µM (active)
- AC50 [10]: 0.743 µM (active)
- AC50 [3]: 20.9 µM (active)

SMILES: CC(=O)Oc1cc2c(s1)CCN(C(C(=O)C1CC1)c1ccccc1F)C2 (configuration not stated)
- outcome [1]: inactive
- AC50 [2]: 16.6 µM (active)
- outcome [9]: inactive
- outcome [3]: inactive
- outcome [11]: inactive
- fold change [4, 13]: 0.891 (inactive) and 0.933 (inactive)
- fold change [4, 14]: 0.621 and 0.805
- cell count [4, 15]: 7600 and 7230
- cell count [4, 16]: 8520 and 7750
- z-score [6, 17]: -1.04 (inactive) and -0.446 (inactive)
- z-score [6, 18]: -0.245 and 0.545

SMILES: CC[C@H](CC#N)OC(=O)N[C@@H](C)c1cccc(NC(=O)Nc2ccc(-c3cnco3)c(OC)c2)c1
- AC50 [1]: 0.525 µM (active)
- AC50 [2]: 1.32 µM (active)
- AC50 [9]: 0.468 µM (active)
- AC50 [3]: 2.63 µM (active)
- IC50 [11]: 14.8 µM (active)

Reference: PubChem BioAssay
